BRCA1 expr up – qHTS Assay to Identify Small Molecule Activators of BRCA1 Expression; MCF7-BRCA1-FFLuc reporter, luminescence, 48 h; response scale: scaled: vehicle 0%, 10 µM genistein 100%; Potency, µM (top dose mostly 46.1 µM), hits mostly activators; actives 1.1% (n = 380,000); note: nearly all actives have a fitted effect of over 80% in size
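MCF7-BRCA1-FFLuc, 2000 cells/well; 2 h attach, 37 °C/5% CO2; compound 48 h; luciferase substrate 15 min; luminescence end-point. Norm. to genistein 10 microM max activation and DMSO; concentration-response curves fitted.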
GLP-1R agonist – qHTS of GLP-1 Receptor Agonists | Glucagon-like peptide 1 receptor (Homo sapiens), P43220 | HEK293 GLP-1R CRE-luciferase, luminescence, 4-6 h; cells express a hypersensitive GLP-1R form | Potency, µM (titrated, usually from 45.6 µM), usual class: activators | actives 0.007% (n = 380,000)
Target sequence (P43220 whole entry, looked up): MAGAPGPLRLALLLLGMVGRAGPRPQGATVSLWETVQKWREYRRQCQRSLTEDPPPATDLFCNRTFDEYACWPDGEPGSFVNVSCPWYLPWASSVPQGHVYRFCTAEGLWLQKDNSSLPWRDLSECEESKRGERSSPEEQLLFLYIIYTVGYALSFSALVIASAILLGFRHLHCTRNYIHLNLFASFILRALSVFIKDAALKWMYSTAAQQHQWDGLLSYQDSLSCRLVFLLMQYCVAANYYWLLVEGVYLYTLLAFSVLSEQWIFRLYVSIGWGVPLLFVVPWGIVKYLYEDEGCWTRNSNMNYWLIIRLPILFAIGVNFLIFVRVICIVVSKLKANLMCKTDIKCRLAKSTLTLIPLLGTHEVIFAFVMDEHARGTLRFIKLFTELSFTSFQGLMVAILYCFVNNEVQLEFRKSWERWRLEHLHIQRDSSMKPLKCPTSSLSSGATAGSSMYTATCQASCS
GLP-1R inv ag – qHTS of GLP-1 Receptor Inverse Agonists (Inhibition Mode); actives 1.6% (n = 410,000); Glucagon-like peptide 1 receptor (Homo sapiens), P43220; Potency, µM (titrated, usually from 38.3 µM), actives largely listed as inhibitors; HEK293 GLP-1R CRE-luciferase, luminescence, 24 h; GLP-1R form is constitutively active; note: nearly all actives have a fitted effect of over 55% in size
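qHTS in 1536-well format: reporter HEK293 cells expressing constitutive GLP-1R activity in DMEM + 10% Nu serum, 24 hr with compounds at 37 deg C, luminescence read after 12 min with detection reagent.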
GLP1R cytotox – qHTS of GLP-1 Receptor Inverse Agonists: Cytotox Screen; HEK293 cAMP-luciferase reporter cells, luminescence, 24 h; Potency, µM (top dose mostly 38.3 µM), actives largely listed as inhibitors; actives 0.13% (n = 410,000);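 note: loss of luciferase light is scored as toxicity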
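A 23 nL compound transfer followed 12 hours of cell culture at 37 deg C; exposure then lasted 24 hr. Luciferase assay detection reagent was dispensed and plates read for luminescence after a 12 min room-temperature wait.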
Each line names hits and unclear results; the compound was inactive in the other large screens. A selection: hits, their analogues and other compounds. The true share with any hit is near 2.6%. Calls come from the whole dose curve; as a rule, active = well fitted curve in the direction sought with a large enough effect; inconclusive = small, poorly fitted or top-dose-only effect, or another doubt; inactive = no such curve, though single readings can be large; an effect the other way counts as inactive or inconclusive.

CCOC(=O)C1(CCOc2ccccc2)CCN(Cc2cccc(O)c2)CC1	GLP-1R inv ag inconclusive
CN1CC[C@]23c4c5ccc(O)c4OC2C(O)CCC3[C@H]1C5 (some centres undefined)	none (no result: BRCA1 expr up, GLP-1R inv ag, GLP1R cytotox)
O=c1c2ccccc2nc(/C=C/c2ccccc2)n1-c1ccccc1F	none (no result: BRCA1 expr up, GLP-1R agonist)
Cc1cccc(N=c2oc3cc(O)ccc3cc2C(N)=O)c1	BRCA1 expr up 11.2µM, GLP-1R inv ag inconclusive
CNCC[C@H](Oc1cccc2ccccc12)c1cccs1	GLP-1R inv ag 11µM
CCOC(=O)C(O)(c1ccc(N(C)C(=O)COc2ccccc2)cc1)C(F)(F)F (centres undefined)	none
COc1cccc(C(=O)Oc2c(Sc3ccc(C)cc3)c(C)nn2C(C)(C)C)c1OC	GLP-1R inv ag 3.2µM, GLP1R cytotox inconclusive (no result: BRCA1 expr up, GLP-1R agonist)
Cc1ccc(OCCOc2cccc(C=C3C(=O)NC(=O)NC3=O)c2)c(C)c1	BRCA1 expr up inconclusive, GLP-1R inv ag 6.3µM
CN(C(=O)Oc1ccc(C(=O)c2ccc(Cl)cc2)cc1)c1ccccc1	GLP-1R inv ag 10µM
C[C@]12CCC3C(CCC4=CC(=O)CC[C@@H]43)C1CCC2O (some centres undefined)	none (no result: BRCA1 expr up, GLP-1R inv ag, GLP1R cytotox)
CCCCCN1C(=O)c2cc(OC)ccc2[C@@]2(C(=O)OCC)Cc3cc(OC)ccc3[C@@H]12	GLP-1R inv ag 7.08µM, GLP1R cytotox inconclusive
CCN(c1ccccc1)S(=O)(=O)c1cccc(C(=O)NCc2cccnc2)c1	GLP-1R inv ag inconclusive
c1ccc(COc2ncnc3c2ncn3CCCN2CCN(Cc3cccc4ccccc34)CC2)cc1	GLP-1R inv ag 3.55µM, GLP1R cytotox inconclusive
CCN(CC)S(=O)(=O)c1ccc(C)c(NCC(=O)Nc2ccc(C#N)c(Cl)c2)c1	GLP-1R inv ag 5.6µM
Fc1ccccc1CSc1ncnc2c1ncn2C1CCCO1 (centres undefined)	BRCA1 expr up 3.55µM, GLP-1R agonist inconclusive, GLP-1R inv ag inconclusive
CCCCCCCCCCCCCCCCn1cc[n+](C)c1	GLP-1R inv ag 7.08µM, GLP1R cytotox inconclusive
COc1cccc(-n2nc(C(=O)N3CCC4(CC3)OCCO4)c3ccccc3c2=O)c1	none
COC(=O)C1=C(c2cccc(OCc3ccccc3)c2)C[C@@H]2CC[C@H]1N2C(=O)NCc1cccc(C(F)(F)F)c1	GLP-1R inv ag 11.2µM
CCCOc1ccc(C(=O)C(CN2CCOCC2)c2ccccc2)cc1 (centres undefined)	GLP-1R inv ag 7.08µM, GLP1R cytotox inconclusive
CC(Nc1cc(C)cc(C)c1)=[N+](C)CCNS(=O)(=O)c1ccc(Cl)cc1	GLP-1R inv ag inconclusive
C=C[C@]1(C)C=C2C(=O)[C@@]3(O)OC(=O)[C@@]4(CCCC(C)(C)[C@H]34)[C@@]2(O)CC1	GLP-1R inv ag inconclusive, GLP1R cytotox inconclusive
CN(C)CCN(C(=O)c1cc(Cl)sc1Cl)c1nc2ccc(F)cc2s1	GLP-1R inv ag inconclusive
Cc1ccc(C(=O)C2CN3CCC2CC3)cc1 (centres undefined)	GLP-1R inv ag 7.08µM
Cn1nc(-c2ccccc2)nc2c(=O)n(C)c(=O)nc1-2	none (no result: GLP-1R agonist, GLP-1R inv ag, GLP1R cytotox)
COc1c(C)cc(C(=O)C2CCCN(Cc3ccccn3)C2)cc1C (centres undefined)	GLP-1R inv ag 2.8µM, GLP1R cytotox inconclusive
O=C(Nc1ccc(Cl)c(Cl)c1)c1cccc(S(=O)(=O)NCc2cccnc2)c1	GLP-1R inv ag 11.2µM, GLP1R cytotox inconclusive
CC1CCCN(CCCNC(=O)c2ccc3c(c2)N(Cc2ccccc2F)C(=O)c2ccccc2S3(=O)=O)C1 (centres undefined)	GLP-1R inv ag inconclusive, GLP1R cytotox inconclusive
ClC1=C(Cl)[C@]2(Cl)[C@@H]3[C@@H]4C[C@@H]([C@H]5O[C@@H]45)[C@@H]3[C@@]1(Cl)C2(Cl)Cl	none (no result: BRCA1 expr up, GLP-1R inv ag, GLP1R cytotox)
CCOC(=O)C1(CCOc2ccccc2)CCN(Cc2ccccc2OC)CC1	GLP-1R inv ag 8.91µM
CCn1nc(-c2ccccc2)nc2c(=O)n(C)c(=O)nc1-2	GLP-1R inv ag 5µM, GLP1R cytotox inconclusive
Cn1c(CSCc2ccc(Cl)c(Cl)c2)n[nH]c1=S	GLP-1R inv ag inconclusive, GLP1R cytotox inconclusive
CNc1cccc(-c2ccc(N3CCN(C)CC3)nc2)n1	BRCA1 expr up inconclusive
Cn1cc(/C=N/NC(N)=S)c2ccccc21	GLP-1R inv ag inconclusive, GLP1R cytotox inconclusive
CN(C(=O)CSc1nc2ccc(NC(=O)COc3ccc(Cl)cc3)cc2s1)c1ccccc1	GLP-1R inv ag 5.6µM (no result: GLP-1R agonist)
CCCOc1ccc(C(=O)Nc2ccc(-c3cc4ccccc4oc3=O)c(C)c2)cc1	GLP-1R inv ag inconclusive (no result: BRCA1 expr up, GLP-1R agonist)
CCn1cc2nc(SCc3cccc(C(F)(F)F)c3)n(Cc3ccc(OC)cc3)c(=O)c2n1	GLP-1R inv ag inconclusive (no result: GLP-1R agonist)
Nc1c2c(nc3sc4c(c13)CCCC4)CCCC2	BRCA1 expr up 4.47µM, GLP-1R inv ag inconclusive, GLP1R cytotox inconclusive
CS(=O)(=O)c1ccc(C2=C(CNC(=O)c3ccc([N+](=O)[O-])cc3)[C@H]3CC[C@@H](C2)N3Cc2ccccc2)cc1	none
Cc1ccc(S(=O)(=O)N(CC(=O)NCCSc2ccc(Cl)cc2)c2ccccc2C)cc1	GLP-1R inv ag 11µM (no result: BRCA1 expr up, GLP-1R agonist)
N#CC1=C(N)NC(SCC(=O)Nc2ccc(Br)cc2)=C(C#N)C12CCCCC2	GLP-1R inv ag 7.94µM, GLP1R cytotox inconclusive
CS(=O)(=O)c1ccc(C2=C(CNC(=O)c3ccc([N+](=O)[O-])cc3)[C@H]3CC[C@@H](C2)N3CCOc2ccccc2)cc1	GLP-1R inv ag 10µM, GLP1R cytotox inconclusive
O=C(NCC1=C(c2cccc3ccccc23)C[C@@H]2CC[C@H]1N2Cc1ccco1)c1ccc([N+](=O)[O-])cc1	GLP-1R inv ag 3.5µM
Cc1cc(N2CCCCC2)nc2ccc(NC(=O)/C=C/c3ccc(OC(C)C)cc3)cc12	GLP-1R inv ag inconclusive (no result: BRCA1 expr up, GLP-1R agonist)
Cc1cc(Nc2cccc(C(F)(F)F)c2)nc2ccc(NC(=O)c3cccnc3)cc12	GLP-1R inv ag 4µM, GLP1R cytotox inconclusive (no result: BRCA1 expr up, GLP-1R agonist)
Cc1ccc(C(=O)C2CN(C)CC2C(=O)c2ccc(C)cc2)cc1 (centres undefined)	GLP-1R inv ag inconclusive
COc1ccc(NC(=O)CCCn2c(=O)oc3ccccc32)cc1Cl	BRCA1 expr up 7.08µM
COC(=O)C1=C(c2ccc(F)cc2OCc2ccccc2)C[C@@H]2CC[C@H]1N2C(=O)NCc1ccccc1Br	none
CCN(CC)C(=O)c1ccc(NC(=O)c2cccc(C(F)(F)F)c2)cc1	GLP-1R inv ag inconclusive
Cc1ccccc1-n1c(/C=C/c2ccc(N(C)C)cc2)nc2ccccc2c1=O	GLP-1R inv ag 8.9µM (no result: GLP-1R agonist)
CC(=O)C1=C(O)C2(C)c3c(O)c(C)c(O)c(C(C)=O)c3OC2CC1=O (centres undefined)	GLP-1R inv ag inconclusive
